Rac1 wt modul: wildtype Rac1 GTP binding modulators, primary screen, biochemical, GST-Rac1 beads, flow cytometry, multiplex. fluorescent GTP binding; actives lie on both sides; 0 = cold GTP competed, 100 = untreated. GTP binding activity (% of control), % at 10 µM. actives 0.27% (n = 190,000). Ras-related C3 botulinum toxin substrate 1 (Homo sapiens), P63000. AID 757, 2007;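 active means GTP binding activity at least 20 points away from the 100% control level, either lower or higher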
Rab2 wt GTP: modulators of GTP binding to Rab2A wildtype, primary screen, biochemical, dog, bead-based flow cytometry, multiplex. Ras-related protein Rab-2A (Canis lupus familiaris), P61105. AID 760, 2007. GST-Rab2 wt beads, Bodipy-GTP binding. actives 0.19% (n = 190,000). GTP binding activity, % at 10 µM;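 active means GTP binding activity at least 20 points away from 100%, either lowered or raised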
Cdc42 wt GTP: modulators of GTP binding to wildtype Cdc42, primary screen, biochemical, multiplex bead flow cytometry, Bodipy-GTP | AID 761, 2007 | GST-Cdc42 beads; actives lie on both sides | actives 0.2% (n = 190,000) | percent activity (GTP binding), % at 10 µM;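 active means percent activity GTP binding at least 20 points away from the 100% baseline, either down as inhibitor or up as activator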;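 further: median bead fluorescence of bound Bodipy-FL-GTP at 100 nM; below 100% means less GTP binding so inhibitor and above means activator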
Target sequence (P60953 whole entry, looked up): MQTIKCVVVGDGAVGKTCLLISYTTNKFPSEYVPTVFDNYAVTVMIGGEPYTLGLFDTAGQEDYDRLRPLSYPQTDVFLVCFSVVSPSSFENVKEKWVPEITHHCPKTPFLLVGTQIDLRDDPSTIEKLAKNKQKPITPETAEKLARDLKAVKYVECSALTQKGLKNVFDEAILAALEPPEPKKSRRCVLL
HRas wt GTP: modulators of GTP binding to HRas wildtype, primary screen, biochemical, bead-based flow cytometry, multiplex; GTPase HRas (Homo sapiens), P01112; GST-Ras wt beads, Bodipy-FL-GTP binding; actives lie on both sides; actives 0.14% (n = 190,000); GTP binding activity, % at 10 µM; AID 759, 2007;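 active means GTP binding activity at least 20% away from the 100% baseline, either lowered as inhibitor or raised as activator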
Target sequence (P01112 whole entry, looked up): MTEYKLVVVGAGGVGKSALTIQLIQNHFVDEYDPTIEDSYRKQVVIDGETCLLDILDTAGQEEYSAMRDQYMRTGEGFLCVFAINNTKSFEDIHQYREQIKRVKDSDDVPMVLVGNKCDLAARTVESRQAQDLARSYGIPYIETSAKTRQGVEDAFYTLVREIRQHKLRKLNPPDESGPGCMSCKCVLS
Rab7 wt modul: modulators of GTP binding to Rab7, primary screen, biochemical, wildtype, multiplex bead flow cytometry. GST-Rab7 beads, fluorescent GTP binding; actives lie on both sides; untreated = 100%, excess cold GTP = 0%. actives 0.055% (n = 190,000). GTP binding activity (percent of control), % at 10 µM. Rab7 GTPase wild type (dog), Bodipy-FL-GTP binding;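 active means fluorescent GTP binding to Rab7 beads changed by at least 20 points from the 100% baseline, either direction, mostly lower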;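 further: median green fluorescence of bound Bodipy-FL-GTP per Rab7 bead population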
Rac1 mut GTP: GTP binding modulators of activated mutant Rac1, primary screen, biochemical, bead-based flow cytometry, multiplex, fluorescent GTP | GST-Rac1 activated beads; actives lie on both sides; 100% means binding = to untreated wells | percent activity (GTP binding), % at 10 µM | actives 0.11% (n = 190,000) | Ras-related C3 botulinum toxin substrate 1 (Homo sapiens), P63000;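 active means GTP binding at least 20 percentage points away from the 100% baseline, in either direction, so actives lie on both sides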
A number is an active result; . = inactive; [ ] = another dose, or the depositor's remark. An excerpt weighted towards active compounds, which were near 0.37% of everything screened.

SMILES	Rac1 wt modul	Rab2 wt GTP	Cdc42 wt GTP	HRas wt GTP	Rab7 wt modul	Rac1 mut GTP
Nc1[nH]n2c(=O)cc(-c3ccccc3)nc2c1N=Nc1ccccc1	.	.	.	.	.	.
COc1ccc(-c2cc(C(F)(F)F)n3nc(C(=O)O)cc3n2)cc1OC	77	.	.	.	.	.
CC(C)CC(=O)Nc1c2c(nn1-c1ccc(F)cc1)CSC2	.	.	.	.	.	.
COc1ccccc1C(=O)Nc1nc(-c2ccc3c(c2)OCCO3)cs1	78	.	78	.	.	78
Nc1nn2c(-c3ccccc3)cc(=O)[nH]c2c1N=Nc1ccc(Br)cc1	76	75	75	.	.	76
CCc1ccc(NC(=O)c2cc3c(C)nc4ccccc4c3o2)cc1	75	.	.	.	.	.
Cc1ccc(NC(=O)COc2ccc(-c3nnco3)cc2)cc1S(=O)(=O)N1CCOCC1	.	.	.	.	.	.
O=C(NNc1nc(-c2ccccc2)c2cc(Br)ccc2n1)c1ccc(S(=O)(=O)N2CCOCC2)cc1	67	75	.	.	.	.
O=Cc1c(Cl)[nH]c(=O)n1-c1ccccc1	.	.	.	.	.	.
NC(=O)NCCCC(=O)OCC(=O)c1ccc2ccccc2c1	.	.	.	.	.	.
O=C(O)c1ccc(/C=N/N2CCN(Cc3ccccc3)CC2)cc1	.	.	.	.	.	.
N=C1/C(=C\c2ccc(SCc3ccco3)o2)C(=O)N=C2SC=NN12	76.0	77.0	72.0	74.0	.	.
COc1ccc(C)cc1NC(=O)c1cc2cc3ccc(C)cc3nc2o1	.	.	.	.	.	.
CCc1ccc(NS(=O)(=O)c2ccc3[nH]cc(C(=O)N4CCc5ccccc54)c(=O)c3c2)cc1	.	.	70	.	.	.
CCOC(=O)c1nc(NCc2cccnc2)c2ccccc2n1	.	.	.	.	.	.
Cc1ccc(/C=N/N(C)C2=NS(=O)(=O)c3ccccc32)o1	64	65	64	66	.	.
COc1ccc(CCN(C)c2ccc(S(=O)(=O)N3CCCC3)cc2[N+](=O)[O-])cc1OC	.	.	.	.	.	.
C/C=C/C(=O)OCC(=O)Nc1cccc(F)c1	.	.	.	.	.	.
O=c1nc2c(O)cccn2c2c1c(=O)[nH]c1ccccc12	61	62	70	59	.	77
CC(C)(C)NC(=O)CSc1nccn1Cc1ccccc1	75	.	77	.	.	.
CCOC(=O)Cn1nnnc1C(CC)N(Cc1cccs1)Cc1cc2cc(C)ccc2[nH]c1=O (stereo unspecified)	.	.	.	.	.	.
Cc1cc(NS(=O)(=O)c2ccc(NC(=O)c3cc4c(=O)n5ccccc5nc4s3)cc2)nc(C)n1	.	.	76	.	.	.
COc1ccc(-c2cc(=O)c(C(=O)c3ccc(C)cc3)n[nH]2)cc1	121[activator]	.	.	.	.	.
CCCCn1c(O)c(/C=C/C=C/C=Nc2ccccc2)sc1=S	.	.	.	.	.	78
Cc1ccc(-c2cc(-c3nnc(SCC(=O)NC(C)C(C)C)n3N)c3ccccc3n2)cc1 (stereo unspecified)	.	.	.	.	.	.
SMILES	Rac1 wt modul	Rab2 wt GTP	Cdc42 wt GTP	HRas wt GTP	Rab7 wt modul	Rac1 mut GTP
CCn1nc(C(=O)OCC(=O)c2cc(C)n(Cc3cccs3)c2C)c2ccccc2c1=O	78	76	77	.	.	74
Cc1ccc2c(c1)c1nnc(SCC(=O)Nc3ccccc3C(F)(F)F)nc1n2CC(=O)O	.	.	.	.	.	.
COc1ccc(CCC(=O)NCc2ccco2)cc1	.	.	.	.	.	.
CC(=O)Nc1ccc(Nc2nc(C)c([N+](=O)[O-])c(Nc3ccccc3)n2)cc1	.	.	.	.	.	.
CCn1cc(C(=O)OCC(=O)c2cc(C)n(-c3cccc(C(F)(F)F)c3)c2C)c(=O)c2ccc(C)nc21	70	72	79	.	.	74
CC(/C(O)=C(\C#N)c1nc2ccccc2n1C)N1C(=O)c2ccccc2C1=O (stereo unspecified)	.	.	.	.	.	.
COc1ccc(/C=N/NC(=O)c2ccco2)cc1Cn1nc(C)c([N+](=O)[O-])c1C	.	.	.	.	.	.
CC(C)Cn1c(N)c(-c2nc(C(C)C)c(C(=O)c3ccccc3F)s2)c(=O)n(C)c1=O	.	.	.	.	.	.
O=C(Nc1cc(S(=O)(=O)Nc2ccccc2Cl)ccc1O)c1sc2cc(Cl)ccc2c1Cl	.	.	.	.	.	78
COC(=O)c1ncccc1SC	.	.	.	.	.	.
COc1ccc(-c2csc(NC(=O)Cc3cccc4ccccc34)c2C(=O)O)cc1	70	75	76	78	.	.
N#CC(C#N)=C1C=CC=CN1/C(=C\c1ccccc1Cl)C(=O)c1ccccc1	.	.	78	.	.	.
Cc1c(Cl)c([N+](=O)[O-])nn1Cc1ccc(C(=O)N/N=C\c2ccccn2)o1	75.0	.	.	.	.	.
O=C(COc1cc(Cl)ccc1Cl)Nc1nnc(CC(=O)N2CCOCC2)s1	.	72	71	70	.	.
CC1CCN(C(=O)/C=C/c2ccc(C(C)(C)C)cc2)CC1	.	.	.	.	.	.
CC12CCC(C(=O)NCc3ccc4c(c3)OCO4)(OC1=O)C2(C)C (stereo unspecified)	.	.	.	.	.	.
NC1=NC(=O)/C(=C/c2cn(CCC(=O)O)nc2-c2ccc(F)cc2)S1	.	.	.	.	.	.
CCOc1ccccc1C1C(C(=O)OC)=C(N)OC2=C1C(=O)CCC2 (stereo unspecified)	133[activator]	.	125[activator]	.	.	.
O=C1CN(C(=O)CSc2nc3ccccc3c(=O)n2Cc2ccc(F)cc2)c2ccccc2N1	.	.	.	.	.	.
CC(NC(=O)C12CC3(C)CC(C)(CC(C)(C3)C1)C2)C(=O)O (stereo unspecified)	.	.	.	.	.	.
CC1CN(C(=O)c2cccc(S(=O)(=O)Nc3cc(Cl)ccc3Cl)c2)CC(C)O1 (stereo unspecified)	72	78	79	.	.	.
